# Measured values taken from PubChem BioAssay (NCI).
# Compounds without any hit were thinned out: in the full panel of roughly 83,000, 20% have a hit.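 How to read the values: 0–100, growth inhibition (40 = 60% inhibited); 0, no net growth; -100 to 0, cell death (-40 = 40% of starting cells died; -100 = all dead).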 A number with no mark means an inactive call. The source made the active and inactive calls. The calls were made as follows: active = growth percent below 10; inactive = the rest.
# Columns and labels:
# Assay in all cases: NCI-60 one-dose screen, 48 h (100 = growth as untreated, 0 = no growth, -100 = all killed)
# Settings in all cases: 10 µM unless noted
# T-47D breast = test system: T-47D breast
# MDA-MB-435 melanoma = test system: MDA-MB-435 melanoma
# SW-620 colon = test system: SW-620 colon
# MCF7 breast = test system: MCF7 breast
# HCT-116 colon = test system: HCT-116 colon
# HCC-2998 colon = test system: HCC-2998 colon
# KM12 colon = test system: KM12 colon
# BT-549 breast = test system: BT-549 breast
SMILES,growth (T-47D breast),growth (MDA-MB-435 melanoma),growth (SW-620 colon),growth (MCF7 breast),growth (HCT-116 colon),growth (HCC-2998 colon),growth (KM12 colon),growth (BT-549 breast)
COc1ccc2[nH]cc(/C=C3\C(=O)Nc4ccccc43)c2c1,36.6%,-41.6% (active),11.4%,16.3%,17.9%,36%,13.7%,–
Cc1cc(O)ccc1C1=NN(c2ccc(S(N)(=O)=O)cc2)C(=O)CC1,45.8%,-21.1% (active),16.2%,27.7%,23.3%,64%,22.7%,–
COc1ccc(C2=Nn3c(nnc3-c3ccc(Cl)cc3N)SC2)cc1,88.1%,91.4%,108%,89.8%,–,120%,110%,–
COc1ccc2[nH]cc(C(c3ccc(Cl)cc3)N3CCCC3)c2c1 (stereo not given),74%,105%,112%,89.3%,96.5%,97%,101%,–
N#Cc1c(NN)n(C2OC(CO)C(O)C2O)c2ncnc(N)c12 (stereo not given),-14.9% (active),-15.5% (active),-15.6% (active),-11.2% (active),2.09% (active),-9.45% (active),1.94% (active),–
CC[C@H](Nc1nc(N)nc(C2CC2)c1C#N)c1nc2cccc(NCc3ccc(C(=O)NO)cc3)c2c(=O)n1-c1ccccc1,-5.53% (active),7.07% (active),11.6%,4.25% (active),-59.8% (active),0.531% (active),8.71% (active),–
CCCc1n(Cc2ccc3ccccc3c2)c2ccccc2[n+]1Cc1ccc2ccccc2c1,-9.39% (active),-82.8% (active),-74.2% (active),-64.4% (active),-91.2% (active),-57.2% (active),-75% (active),–
CC(=O)[C@@]1(O)[C@H](C)C[C@H]2[C@@H]3C=C(C)C4=Cc5c(cnn5-c5ccccc5)C[C@]4(C)[C@H]3[C@@H](O)C[C@@]21C,44.4%,37.7%,-59.9% (active),15.5%,14.4%,19.8%,-45% (active),–
COC(=O)c1cc2oc(/C=N/NC(=O)c3cc4oc(-c5cccc(C(F)(F)F)c5)cc4[nH]3)cc2n1Cc1ccccc1,94.4%,99.6%,106%,88.8%,67.6%,90.5%,88.3%,–
C=C(C)C1CCC2(C(=O)O)CCC3(C)C(CCC4C5(C)CCC(O)C(C)(C)C5CCC43C)C12 (stereo not given),-1.03% (active),48.6%,19.6%,1.31% (active),-88.5% (active),–,-26.6% (active),–
O=C(/C=C/c1ccccc1)n1c(-c2ccccc2)nc2ccccc21,97.3%,99.9%,102%,97.5%,109%,–,104%,–
COc1ccc(NC(=O)c2ccc(C(F)(F)F)nc2Nc2ccc(Cl)cc2C)cc1Cl,21.8%,18.6%,13.4%,9.61% (active),3.71% (active),16.7%,24.3%,–
Cc1cc(C)c2c(NC(=O)Nc3ccc(Cl)c(Cl)c3)n[nH]c2n1,93.3%,92.8%,112%,82.6%,108%,115%,104%,–
CC1=NN(c2cccc(S(N)(=O)=O)c2)C(=O)C1,84.2%,94.6%,94.8%,90.4%,104%,96.1%,107%,–
CN=C1C=C/C(=N/N=c2/ccn(O)cc2C)C=C1C,90.1%,102%,98.5%,81%,90.9%,91.7%,109%,–
CN1CCN(c2ccc(N3Cc4ccccc4OC4=C3C(=O)c3c(O)ccc(O)c3C4=O)cn2)CC1,-32.7% (active),0.932% (active),-61.1% (active),-39.2% (active),-80.9% (active),-65.8% (active),-53.2% (active),–
O=C1OC(c2ccc(-c3ccccc3)cc2)=C/C1=C/c1c(Cl)cccc1Cl,91.3%,104%,95.9%,76%,63%,102%,94.1%,–
COc1ccc(-c2n[nH]nc2-c2cc(OC)c3c(c2)OCO3)cc1,53.7%,-74.7% (active),22.6%,15.9%,–,-3.69% (active),2.06% (active),–

SMILES,growth (T-47D breast),growth (MDA-MB-435 melanoma),growth (SW-620 colon),growth (MCF7 breast),growth (HCT-116 colon),growth (HCC-2998 colon),growth (KM12 colon),growth (BT-549 breast)
Cc1nc([C@H]2CC[C@H]3[C@@H]4CCC5=CC(=O)CC[C@]5(C)[C@H]4CC[C@]23C)cs1,42%,66.8%,73.3%,55.2%,28.3%,61.1%,65.9%,–
NS(=O)(=O)c1ccc(N2N=C(c3ccc(Br)cc3)CC2c2cn(-c3ccccc3)nc2-c2ccc(Cl)cc2)cc1 (stereo not given),69.2%,79.6%,96.1%,53.1%,63%,77.8%,74.9%,–
Oc1c(-c2cc(C(F)(F)F)[nH]n2)cc(Cl)c(OCc2ccc(Cl)cc2)c1-c1ccc(Cl)c(C(F)(F)F)c1,–,-16.9% (active),8.41% (active),2.3% (active),-23.8% (active),12.7%,1.97% (active),-11.9% (active)
O=C(Nc1ccc(Oc2ccc(NC(=O)Nc3ccccc3Cl)cc2)cc1)Nc1ccccc1Cl,45.3%,48.8%,51.7%,44.1%,29.2%,80.4%,40.8%,–
CCC(=O)NC(O)C(Cl)(Cl)C(C)Cl (stereo not given),85.4%,96.8%,105%,90.3%,103%,101%,103%,–
O=C(Nc1ccc(OS(=O)(=O)c2ccc(F)cc2)cc1)C12CC3CC(CC(C3)C1)C2,31.3%,82.9%,39.4%,34%,33.7%,40.6%,37.3%,–
Nc1nc2c(c3ncccc13)C(c1ccccc1)Cc1ncccc1-2 (stereo not given),71.1%,-0.757% (active),52.9%,45.6%,–,81.7%,50.4%,–
O=[N+]([O-])c1cc(F)c2cccnc2c1O,99.5%,102%,87.4%,94.7%,95.8%,96.2%,111%,–
Cc1nc2ccc(Nc3nc(Cl)nc(N4CCOCC4)n3)cc2n1Cc1ccccc1,40.6%,110%,70.4%,64.7%,81.2%,0.667% (active),95.8%,–
CCN(C(=O)Nc1cccc2ccccc12)c1ccccc1,88.1%,105%,107%,97.8%,106%,103%,108%,–
COc1cc(-c2nc(-c3nc4cc(C(=O)c5ccccc5)ccc4[nH]3)cc3c2[nH]c2ccccc23)cc(OC)c1OC,88.9%,96.2%,103%,86.3%,82.6%,104%,84.5%,–
OC(c1cc(-c2ccc(C(F)(F)F)cc2)nc(-c2ccc(C(F)(F)F)cc2)c1)C1CCCCN1 (stereo not given),-67.9% (active),-58.3% (active),-70.5% (active),-80.8% (active),-77.3% (active),-70.8% (active),-87.7% (active),–
O=C(Cn1nncc1CN1C(=O)CSC1=O)Nc1ccc(F)cc1,–,100%,98.8%,94.6%,101%,96.2%,106%,98.8%
CC(=O)O[C@H]1[C@H](CC#CC#CC[C@@H]2C[C@]3(C)[C@H]4CC=C5[C@H]6[C@@H](C)[C@H](C)CC[C@]6(C(=O)NCCN(CCN)CCN)CC[C@@]5(C)[C@]4(C)CC[C@H]3C(C)(C)[C@H]2OC(C)=O)C[C@]2(C)[C@H]3CC=C4[C@H]5[C@@H](C)[C@H](C)CC[C@]5(C(=O)NCCN(CCN)CCN)CC[C@@]4(C)[C@]3(C)CC[C@H]2C1(C)C,–,64.7%,64%,-0.0516% (active),75.5%,72.3%,86.1%,99.9%
C=C(C)[C@@H]1CC[C@]2(C)[C@H](CC=C3[C@@H]4C[C@](C)(C(=O)N5CCN(C)CC5)CC[C@]4(C)CC[C@]32C)[C@@]1(C)CCC#N,–,51.3%,57.1%,34.1%,26.7%,70.6%,53.6%,56.6%
O=C(OCc1ccc2c(Cl)cc(Cl)c(O)c2n1)c1cc2ccccc2[nH]1,–,-89.4% (active),-66.2% (active),-35.7% (active),-73.3% (active),-73.1% (active),-63.9% (active),-76.3% (active)
O=C(c1ccc(C(F)(F)F)c(Cl)c1)N(Cc1ccc(Cl)cc1)c1ccc(-c2cc(C(F)(F)F)[nH]n2)c(O)c1,–,10.1%,17.2%,4.31% (active),3.75% (active),13.6%,10%,14.6%
